Results taken from PubChem BioAssay AID504652 (National Center for Advancing Translational Sciences (NCATS), 2011).
Out of some 360,000 compounds screened, about 11,000 (3.1%) were called active. The list comes from a sample in which actives are over-represented; it also holds similar structures and randomly drawn compounds. A number with no mark means an inactive call. Rule as the data show it: active = activity change below about -30%; inactive = the rest.

molecular target: D(1A) dopamine receptor (Homo sapiens) (UniProt P21728); assay: Antagonist of Human D 1 Dopamine Receptor: qHTS; details: HEK293 TREx D1 cells, calcium flux, dopamine EC80; at 10 µM; hits give low values
Sequence (P21728 whole entry, looked up): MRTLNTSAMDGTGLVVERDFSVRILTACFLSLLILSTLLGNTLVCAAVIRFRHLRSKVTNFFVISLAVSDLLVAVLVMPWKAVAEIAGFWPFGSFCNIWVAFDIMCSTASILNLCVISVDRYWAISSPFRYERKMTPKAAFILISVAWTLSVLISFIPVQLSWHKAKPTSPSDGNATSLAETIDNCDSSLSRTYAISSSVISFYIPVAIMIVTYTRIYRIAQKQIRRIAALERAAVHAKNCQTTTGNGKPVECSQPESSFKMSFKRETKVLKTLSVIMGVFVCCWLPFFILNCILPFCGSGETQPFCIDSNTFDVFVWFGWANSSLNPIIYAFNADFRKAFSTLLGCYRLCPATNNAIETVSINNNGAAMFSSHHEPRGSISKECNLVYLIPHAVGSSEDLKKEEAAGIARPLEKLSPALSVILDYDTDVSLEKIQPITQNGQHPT
Source text: Dopamine receptors (DARs) are involved in the etiology and/or therapy of a number of neuropsychiatric and endocrine disorders. For instance, all receptor-based antiparkinsonian drugs work via stimulating the […] DAR subtype whereas all FDA-approved antipsychotic agents are antagonists of this receptor. […] There are three different types of allosteric modulators that we are seeking, two of which will stimulate or augment receptor signaling, allosteric agonists and potentiators, while the third, allosteric antagonists, will attenuate receptor signaling. The present primary screening assay measures compound antagonism after an EC80 addition of dopamine by tracking calcium flux in a […], inducible Hek293 Trex D1 cell line. NIH Chemical Genomics Center [NCGC] NIH Molecular Libraries Probe Centers Network [MLPCN] MLPCN Grant: NS064831-01 Assay Submitter (PI): David Sibley
Freshly passaged cells are plated in 1536 well black, clear bottom plates at a density of 4000 cells/well in 3 ul of complete media containing 1x tetracycline inducer. After an overnight incubation at 30 C in 5% CO2, cells are loaded with 2 ul of the no wash Calcium Assay Kit (ABD Bioquest) and incubated at room temperature for 30 to 90 minutes. Agonist read: A 10 cycle (1 second/cycle) baseline measurement is taken and then the FDSS online 1536 pintool delivers 23 nl of compound library (as well as dopamine controls) to the plate. The plate is measured for kinetically at 1 cycle/sec for 180 seconds. Following the 180 second read, 1 ul of an EC80 (negative modulation assay) is delivered by an onboard pipette head. Measurements are taken kinetically for an additional 180 seconds.
% is scaled to controls: 0 for no effect and ±100 for the full control effect.

SMILES | activity change, negative = inhibition
Cc1c(Cl)cccc1NC(=O)Cn1cc(C(=O)c2cccs2)c2ccccc21 | -23.5%
COc1ccc(/C(N)=N/OC(=O)CCCc2ccccc2)cc1 | -50.3% (active)
Cc1ccccc1CN1CCC(CNC(=O)c2c(C)oc3ncnc(N4CCCCC4)c23)CC1 | -6.32%
O=C(CN1c2ccccc2S(=O)(=O)c2ccccc21)Nc1cccc(C(F)(F)F)c1 | -3.23%
COc1ccc(-n2c(=O)c3ccccc3n(Cc3ccccc3Cl)c2=O)cc1 | -11.1%
CC(=O)Nc1cc(C(=O)NCc2ccc(F)cc2)ccc1Sc1ccc(F)cc1 | 3.13%
CC(=O)Nc1cccc(NC(=O)CSc2nccn2Cc2ccc3c(c2)OCO3)c1 | 1.91%
COc1ccc(-c2cn3nc(N4CCC(C(=O)Nc5cccc(C)c5C)CC4)sc3n2)cc1 | -7.07%
CCN(Cc1ccccc1)S(=O)(=O)c1ccc2c(c1)CCCN2C(C)=O | -20%
N#CC(C(=O)c1ccc(S(=O)(=O)N2CCCCCC2)cc1)c1nc2ccccc2[nH]1 (stereo not given) | -22.2%
CCn1cc2nc(SCc3ccccc3Cl)n(CCc3ccccc3)c(=O)c2n1 | 19.6%
Cc1ccc(Cn2c(=O)n(-c3ccc(C)cc3)c(=O)c3c2c2cc(C)ccc2n3C)cc1 | -3.86%
COc1ccc(N2CCN(CCNC(=O)c3nnc(Cc4c(F)cccc4Cl)o3)CC2)cc1 | 5.46%
CCOCCc1nn2c(=O)cc(COC(=O)CNC(=O)c3ccc(C(C)(C)C)cc3)nc2s1 | -0.812%
CCN(C(=O)CN1C(=O)/C(=C/c2ccc(F)cc2)SC1=S)C1CCS(=O)(=O)C1 (stereo not given) | 6.56%
COC(=O)c1sccc1NC(=S)Nc1ccc(C)cc1 | -32.4% (active)
OCCn1c(-c2ccccc2)csc1=Nc1ccccc1 | -45.5% (active)
Cc1ccc2cccc(NC(=O)C(C)Oc3ccc(C)c(C)c3)c2n1 (stereo not given) | -2.12%
CC(C)C(=O)Nc1nc2c(s1)CC(C(C)(C)C)CC2 (stereo not given) | 7.11%
Cc1ccc(NC(=O)C(Cc2ccccc2)NS(=O)(=O)c2ccc3c(c2)oc(=O)n3C)cc1C (stereo not given) | -42.8% (active)

SMILES | activity change, negative = inhibition
CC1=Nc2cc(C(=O)NCc3ccc(C)cc3)ccc2Sc2ccc(Cl)cc21 | 4.46%
Cc1ccc(NS(=O)(=O)c2ccc(C(C)(C)C)cc2)cn1 | -7.23%
COC(=O)c1c(NC(=O)C(C)Oc2ccc(Cl)c(C)c2)sc(C)c1C (stereo not given) | 14.5%
CCc1cc2c(cc3c(=O)n(CC(=O)N4CCN(c5cc(Cl)ccc5C)CC4)nc(CC)n32)s1 | -29.5%
CN(C)S(=O)(=O)N1CCN(c2ccc([N+](=O)[O-])cc2)CC1 | -43% (active)
CCS(=O)(=O)N1CCc2cc(C(=O)NCc3ccc(C)cc3)ccc21 | -4.2%
Cc1ccc(S(=O)(=O)Nc2ccc3ncccc3c2)cc1 | -37.6% (active)
Cc1c(NC(=O)/C=C/C(=O)O)cccc1[N+](=O)[O-] | -41.8% (active)
CCOc1ccc(C(=O)c2cn(Cc3ccc(F)cc3)c3ccc(F)cc3c2=O)cc1 | -1.13%
COc1ccccc1N1CCN(c2ccc(=O)n(CC(=O)NCc3ccc(OC(C)C)cc3)n2)CC1 | 23.5%
Cc1nc2c(c(C)nn2-c2ccccc2)c(C)c1CCC(=O)NCCc1ccc(Cl)cc1 | -0.289%
Cc1ccc2oc3c(c(=O)c2c1)C(c1ccc([N+](=O)[O-])cc1)N(CCCN1CCOCC1)C3=O (stereo not given) | -8.02%
O=[N+]([O-])c1ccccc1OCCCCN1CCCCC1 | -54.3% (active)
CC(=O)Oc1cccc(N2C(=O)CC(Nc3ccc(N4CCOCC4)cc3)C2=O)c1 (stereo not given) | 9.21%
Cc1ccc(Nc2ccc3cc(S(=O)(=O)N4CCCCC4)ccc3n2)cc1F | -15.5%
Cc1cccc(-c2ncc(CN3CCC(CO)(CCCc4ccccc4)CC3)cn2)c1 | 16.2%
C=CCN1C(=NC(=O)COc2ccccc2)SC2CS(=O)(=O)CC21 (stereo not given) | 5.52%
Fc1ccc(-c2nn(-c3ccccc3Cl)c3c2cnc2ccccc23)cc1 | 15%
CCOc1ccc(C(=O)NC(=S)Nc2ccc(N3CCOCC3)c(Cl)c2)cc1[N+](=O)[O-] | -18.8%
CCc1ccc(NC(=O)c2sc3nc4c(cc3c2N)CN(CC)CC4)cc1 | -15.6%

SMILES | activity change, negative = inhibition
O=C(NCCCN1CCOCC1)c1ccc([N+](=O)[O-])cc1[N+](=O)[O-] | -7.86%
CN(C)c1ccc(C=NCCc2ccc(S(N)(=O)=O)cc2)cc1 | 0.508%
COc1ccc(Br)cc1CNC(=O)c1cc(=O)[nH]c2ccc(S(=O)(=O)N3CCCC3)cc12 | 2.78%
Cc1oc(-c2ccccc2F)nc1CN1CCC(C(=O)NCCc2ccc(Cl)cc2)CC1 | -10.2%
O=C(NCCCN1CCCC1=O)c1ccc(S(=O)(=O)Nc2ccccc2)cc1 | 4.25%
Cc1nn(C)c2c1c(C(F)(F)F)cc(=O)n2C(C)C(=O)NCc1ccc(Cl)cc1 (stereo not given) | 16.7%
O=S(=O)(c1ccccc1)N(Cc1cccc(F)c1)c1ccccc1 | -30.7% (active)
CC(C)(C)CC(=O)Nc1nnc(SCC(=O)NCc2cccs2)s1 | 3.61%
NC(=O)CC[C@@H]1NC(=O)[C@H](CO)NC(=O)c2cc([N+](=O)[O-])cc(I)c2NCC[C@@H](C(N)=O)NC1=O | -14%
Cc1nc2nc(SCC(=O)NC3CCC(C)CC3)nn2c(C)c1Cc1ccccc1Cl (stereo not given) | -18.6%
COc1cc2c(=O)c(S(=O)(=O)c3ccc(C(C)C)cc3)cn(Cc3ccccc3C)c2cc1OC | 22.6%
COCc1ccc(C(=O)N2CCc3c([nH]c4ccccc34)C2c2ccccn2)s1 (stereo not given) | -33.8% (active)
O=C(NCCc1ccccc1)c1ccc2c(c1)N(Cc1ccc(F)cc1)C(=O)c1ccccc1S2(=O)=O | 6.04%
Cc1cccc(CSc2nc3ccncc3n2Cc2ccc(C(=O)O)cc2)c1 | 14.5%
CSc1ccccc1OCc1cc(C(=O)N(C)CCc2c(C)n[nH]c2C)no1 | -4.34%
Cc1ccc(C)c(CN2C(=O)c3ccccc3S(=O)c3ccc(C(=O)N4CCOCC4)cc32)c1 (stereo not given) | 1.36%
CC(OC(=O)CCCc1c[nH]c2ccccc12)C(=O)Nc1ccc(S(N)(=O)=O)cc1 (stereo not given) | 8.67%
Cc1cc(OCCCN2CCN(Cc3ccccc3)CC2)ccc1[N+](=O)[O-] | -35.7% (active)
O=C(Cc1cccs1)Nc1nnc(SCc2ccc(F)cc2)s1 | -79.5% (active)
COc1ccc(NC(=O)c2c(C)oc3c2CCCC3)cc1 | -45.1% (active)
